Assay outcomes (PubChem)
The entries come from a sample that favours hits as a whole.
12-LOX inh = blocks human arachidonate 12S-lipoxygenase; P18054; purified 12hLO, xylenol orange hydroperoxide absorbance; Potency, µM (series often up to 108 µM), for the others: at the top dose activity change, negative = inhibition, most hits filed as inhibitors; actives 1.1% (n = 580,000); also: potency is read from the fitted curve at half-maximal effect
Target sequence (P18054 whole entry, looked up): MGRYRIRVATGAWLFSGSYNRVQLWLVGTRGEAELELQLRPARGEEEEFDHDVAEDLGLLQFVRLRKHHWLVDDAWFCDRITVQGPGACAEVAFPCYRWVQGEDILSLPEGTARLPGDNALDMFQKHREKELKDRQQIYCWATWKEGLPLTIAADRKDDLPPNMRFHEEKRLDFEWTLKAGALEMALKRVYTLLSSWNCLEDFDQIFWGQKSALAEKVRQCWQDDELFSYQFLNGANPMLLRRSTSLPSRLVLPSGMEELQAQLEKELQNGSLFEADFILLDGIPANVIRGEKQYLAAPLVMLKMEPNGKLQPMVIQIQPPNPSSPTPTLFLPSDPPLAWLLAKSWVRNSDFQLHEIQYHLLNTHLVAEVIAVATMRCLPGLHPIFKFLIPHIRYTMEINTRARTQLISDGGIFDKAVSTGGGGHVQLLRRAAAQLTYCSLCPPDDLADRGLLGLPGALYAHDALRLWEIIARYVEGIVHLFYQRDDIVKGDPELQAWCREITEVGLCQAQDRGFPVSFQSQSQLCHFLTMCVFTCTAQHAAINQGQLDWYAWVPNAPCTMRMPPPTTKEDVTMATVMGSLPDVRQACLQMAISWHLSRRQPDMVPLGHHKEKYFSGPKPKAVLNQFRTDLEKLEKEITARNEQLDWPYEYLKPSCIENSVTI
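Purified human 12hLO (150 nM final) in 25 mM Hepes, 0.01% Triton X-100, pH 7.0 was preincubated 15 min at room temperature with compound. Then 40 uM arachidonic acid was added, 30 min. Hydroperoxide was read by Fe-XO absorbance ratio 573/405 nm.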
HT1080 IDH1KD tx = toxicity to HT-1080 IDH1 knockdown cells (counter line) | HT-1080 IDH1 knockdown viability, ATP luminescence, 48 h | Potency, µM (titrated, usually from 46.1 µM), for the others: top-dose activity, negative = toxicity, actives largely listed as cytotoxic | actives 2% (n = 360,000);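 also: potency is read from the fitted curve at half-maximal effect; 0% = DMSO wells and -100% = cell-free medium wells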
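IDH1KD HT-1080 cells, 750/well, RPMI + 5% FBS; compound pinned after 2 h settling; 48 h, 37 °C; CellTiter-Glo luminescence; % activity normalised to DMSO and no-cell wells; curves fitted, classed by r2 and efficacy.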
DT40 TDP1 no CPT = qHTS for Inhibitors of human tyrosyl-DNA phosphodiesterase 1 (TDP1): qHTS in cells in absence of CPT | actives 15% (n = 420,000) | DT40 Tdp1-/- hTDP1 cells, no CPT, ATP luminescence, 48 h | AID 686978, 2013 | Potency, µM (highest dose often 46.2 µM), for the others: at the highest dose activity change, negative = growth inhibition, hits mostly inhibitors; also: potency is read from the fitted curve at half-maximal effect; nearly all actives have a fitted effect of over 55% in size
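Chicken DT40 Tdp1-/- cells stably complemented with human TDP1 were seeded at 400 cells/well with DMSO in place of 20 nM camptothecin. After compound pinning, cells grew at least 48 hr at 37 °C; viability read by CellTiter-Glo luminescence.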
IL-1B inflam inh = inflammasome signaling inhibition, IL-1 beta readout | THP-1 LPS/ATP IL-1B secretion, AlphaLISA, 16 h; active compounds read low | activity change, % at 57.5 µM | actives 4.7% (n = 360,000) | AID 743279; in the data active = activity change below about -50%; inconclusive = mostly about -30% to -49%
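THP-1 cells pretreated 1 hr with compounds (up to 57.5 uM final), then stimulated with LPS (250 ng/mL final) plus ATP (1.25 mM final); secreted IL-1B measured by AlphaLISA after 16 hr, decreased signal indicating inhibition.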
DT40 TDP1 CPT = growth inhibition of DT40 Tdp1-/-;hTDP1 cells with camptothecin (screen for TDP1 inhibitors) | Potency, µM (doses to about 46.2 µM), for inactives: top-dose activity change, negative = growth inhibition, hits mostly inhibitors | chicken DT40 Tdp1-/-;hTDP1 cells + 20 nM CPT, ATP luminescence, 48 h | actives 12% (n = 420,000) | AID 686979; also: potency is read from the fitted curve at half-maximal effect; nearly all actives have a fitted effect of over 55% in size
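Chicken DT40 Tdp1-/- cells stably complemented with human TDP1 were seeded at 400 cells/well in medium containing 20 nM camptothecin, exposed to pin-transferred compounds, and grown at 37 °C for at least 48 hr. Viability was read as ATP luminescence.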
HT1080NT lethal = kills 2HG-producing HT-1080-NT fibrosarcoma cells; AID 686970; HT-1080-NT fibrosarcoma viability, CellTiter-Glo ATP luminescence, 48 h; Potency, µM (titrated, usually from 46.1 µM), without a hit: at the highest dose activity, negative = less viability, usual class: cytotoxic; actives 1.6% (n = 360,000);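 also: NT is the 2HG producing partner of a matched IDH1 knockdown line; potency is read from the fitted curve at half-maximal effect; 0% = DMSO-treated cells and -100% = media-only wells without cells; nearly all actives have a fitted effect of over 55% in size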
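Toxicity toward the 2HG-producing NT line was scored as %Activity, normalised to DMSO and no-cell wells, from CellTiter-Glo luminescence after 48 hours' treatment.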
* marks the source's active call; other numbers are inactive results; ? = inconclusive; / = no result given; ! = not active in a repeat; [ ] = remark or other dose. Unless noted, calls follow the shape of the dose curve; as a rule, active = well fitted curve in the direction sought with a large enough effect; inconclusive = small, poorly fitted or top-dose-only effect, or another doubt; inactive = no such curve, though single readings can be large; an effect the other way counts as inactive or inconclusive. Unless noted, % is scaled to controls: 0 for no effect and ±100 for the full control effect.

SMILES	12-LOX inh	HT1080 IDH1KD tx	DT40 TDP1 no CPT	IL-1B inflam inh	DT40 TDP1 CPT	HT1080NT lethal
O=[N+]([O-])c1ccc(Cl)c(/C=N/NC(=S)Nc2ccccc2)c1	26%	4.5µM*	10µM*	46	11µM*	?
Cc1ccc(S(=O)(=O)c2nc(-c3ccco3)oc2SC(C)C)cc1	32µM*!	0%	?	-24	?	-4%
Cc1ccc(NC(=O)CC2Oc3ccc(C)cc3NC2=O)c(C)c1 (stereo not given)	-15%	-13%	21µM*	9	?	1%
Cc1ccc(C)c2[nH]c(=O)c(CN(CCN3CCCC3)C(=O)Nc3ccc(F)cc3)cc12	30%	?	15µM*	?	?	16µM*
CC(C)N(Cc1ccccc1)C(=O)CN1C(=O)NC2(CCCC2)C1=O	128%	-13%	5%	1	-1%	5%[9.24 µM]
CCCCCCCCCCCCCCCC[N+](C)(C)Cc1ccccc1	?	/	0.94µM*	/	1.2µM*	/
COc1ccc(CCNC(=O)c2cc(-c3ccc(C)c(C)c3O)n[nH]2)cc1OC	-8%	?	16µM*	?	21µM*	-27%
O=c1[nH]cnc2c1ccn2C1OC(CO)C(O)C1O (stereo not given)	-8%	/	0.15µM*	-13	0.16µM*	/
CCOc1ccc(NC(=O)NCCN2CCN(c3ccccc3F)CC2)cc1	1%	3%	?	?	?	1%
Cc1c(C(C)C)c(=O)n(-c2ccc(S(=O)(=O)NC3CCCCC3)cc2)n1C	-4%	-11%	5.2µM*	-54*	5.8µM*	-5%
O=c1[nH]c(=O)n([C@H]2C[C@@H](O)[C@@H](CO)O2)cc1F	-11%[57.4 µM]	/	1.6µM*	/	5µM*	/
COc1cc(OC)c2c(-c3ccccc3)cc(=O)oc2c1C(CC(=O)N1CCOCC1)c1ccc(N(C)C)cc1 (stereo not given)	-17%	-7%	?	4	?	0%
Cc1cc(C)cc(Nc2cc(C(=O)NCc3ccccc3)c3ccccc3n2)c1	-26%	/	21µM*	/	23µM*	/
O=C(NNC(=O)C1CCCCC1)c1c[nH]c2ccccc12	-11%	/	/	/	/	/
O=C(NNC(=O)c1cnccn1)c1ccc(Cl)cc1	1%	-20%	15µM*	23	?	-15%
CC(C)(Oc1nn(CC2CCOCC2)c2ccccc12)C(=O)NC1CCC(O)CC1 (stereo not given)	19%[176 µM]	/	/	/	/	/
CN1CCN(c2ccc(NC(=O)CN(Cc3ccccc3)S(=O)(=O)c3ccccc3)cc2)CC1	-26%	/	/	/	/	/
O=C(C1CCN(Cc2ccc(F)cc2)CC1)N(CCO)Cc1ccccc1	-8%	14%	-17%	-26	-3%	9%
CC(=O)Nc1ccc(NC(=O)NC(C)c2ccc(F)cc2)cc1 (stereo not given)	26%	/	/	/	/	/
CNC(=O)COc1ccc(NC(=O)CCn2nc(-c3ccc(C)cc3)c3ccccc3c2=O)cc1	-22%	/	21µM*	/	?	/
O=C(N[C@H]1CCN2C(=O)c3cc(-c4ccsc4)ccc3NC(=O)[C@@H]2C1)c1cccs1	-36%	/	/	/	/	/
C=CCn1c(SCC(=O)Nc2cc(C)c(Cl)cc2OC)nnc1-c1ccco1	-20%	?	?	?	-15%	?
Cc1ccc(NC(=O)CC2SC(=O)N(c3ccccc3)C2=O)cc1 (stereo not given)	?	0%	7.3µM*	29	9.2µM*	0%
CC[C@H]1CN(S(=O)(=O)c2c(C)noc2C)CC[C@H]1CC(=O)NCc1cccnc1	-3%[176 µM]	/	/	/	/	/
CCOCCN1C(=O)COC[C@@H]1[C@H](O)c1ccc(NC(C)=O)cc1	41%[176 µM]	/	/	/	/	/
SMILES	12-LOX inh	HT1080 IDH1KD tx	DT40 TDP1 no CPT	IL-1B inflam inh	DT40 TDP1 CPT	HT1080NT lethal
OC1O[C@H](c2ccc3c(c2)OCO3)[C@H]2CO[C@H](c3ccc4c(c3)OCO4)[C@@H]12 (stereo not given in full)	1%	0%	21µM*	5	?	0%
Cc1nc2cc(NC(=O)c3ccc(Cl)cc3)ccc2n1C	-2%	0%	-14%	0	-17%	-8%
CC(C)CCN(C(=O)Cc1ccc(Cl)c(Cl)c1)c1c(N)n(Cc2ccccc2)c(=O)[nH]c1=O	-9%	-10%	26µM*	?	?	?
Cc1ccccc1Nc1c(-c2ccc(N3CCOCC3)cc2)nc2cccc(C)n12	-21%	/	?	/	?	/
Cc1ccc(NC(=O)CSc2ccccc2NC(=O)c2ccccc2)cc1Cl	?	?	13µM*	?	15µM*	-24%
COc1ccc(CNC(=O)C2CC(c3cc(C(F)(F)F)cc(C(F)(F)F)c3)=NO2)cc1 (stereo not given)	-15%	9%	4.6µM*	63	3.3µM*	10%
O=C(c1cc(S(=O)(=O)N2CCN(c3ccccc3)CC2)ccc1Cl)N1CCCC(C(F)(F)F)C1 (stereo not given)	-9%	-24%	?	-8	15µM*	-17%
COC(=O)c1c(-c2ccc(Cl)cc2)noc1N1CCN(c2ccccc2F)CC1	-2%	/	7%	/	-1%	/
CN1CCOc2c(C(=O)NCC[S+](C)(=O)[O-])cc(-c3ccccc3F)cc21	-3%[176 µM]	/	/	/	/	/
CC1CCC(NC(=O)c2ccc3c(c2)N(Cc2cccc(Cl)c2)C(=O)c2ccccc2S3(=O)=O)CC1 (stereo not given)	-15%	/	-3%	/	0%	/
O=Cc1c[nH]c2ccccc12	-31%	/	/	/	/	/
CCCCCCCCCC[n+]1ccc(/C=C/c2c[nH]c3ccccc23)c2ccccc21	/	/	2µM*	/	1.6µM*	/
COc1cc(C(=O)Nc2nc(-c3ccc(C)cc3)cs2)ccc1OCC(=O)N1CCOCC1	-7%	-3%	21µM*	-11	23µM*	-20%
CCCCCC(=O)N(CN1C(=O)CCC1=O)c1ccccc1	18%	8%	-1%	18	2%	-12%
CCOc1ccc(CNC(=O)c2ccc3c(c2)sc2nc(-c4ccc(OC)cc4)cn23)cc1	-29%	/	-18%	/	-3%	/
CCOc1ccccc1CNC(=O)c1cnc2sc(N3CCCC3)nn2c1=O	-9%	/	16µM*	/	15µM*	/
